Assay outcomes as filed in PubChem BioAssay.
Only some compounds are listed: those with a hit (about 0.4% of all), similar ones and a draw of the others.
Rab7 wt GTP bind – dog Rab7 wildtype GTP binding, inhibitors and activators; GST-Rab7 beads, fluorescent GTP binding, flow cytometry; actives lie on both sides; untreated = 100%, excess cold GTP = 0%; GTP binding activity (percent of control), % at 10 µM; 190,000 tested, 0.055% active; AID 758;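 active means fluorescent GTP binding to Rab7 beads changed by at least 20 points from the 100% baseline, either direction, mostly lower; inconclusive means compound itself probably fluorescent, or too few beads counted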;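 further: median green fluorescence of bound Bodipy-FL-GTP per Rab7 bead population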
Rac1 mut GTP – alters GTP binding to activated mutant human Rac1; GST-Rac1 activated beads, fluorescent GTP binding, flow cytometry; actives lie on both sides; 100% means binding = to untreated wells; AID 764; 190,000 tested, 0.11% active; percent activity (GTP binding), % at 10 µM;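 active means GTP binding at least 20 percentage points away from the 100% baseline, in either direction, so actives lie on both sides; inconclusive means Compound likely fluorescent itself, or too few beads counted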
Cdc42 wt GTP – changes GTP binding to wildtype human Cdc42; P60953; GST-Cdc42 beads, Bodipy-GTP binding, flow cytometry; actives lie on both sides; percent activity (GTP binding), % at 10 µM; 190,000 tested, 0.2% active;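 active means percent activity GTP binding at least 20 points away from the 100% baseline, either down as inhibitor or up as activator; inconclusive means compound flagged as likely green fluorescent from well-wide comparison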;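 further: median bead fluorescence of bound Bodipy-FL-GTP at 100 nM; 0% = excess unlabeled GTP control and 100% = no compound control; below 100% means less GTP binding so inhibitor and above means activator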
Target sequence (P60953 whole entry, looked up): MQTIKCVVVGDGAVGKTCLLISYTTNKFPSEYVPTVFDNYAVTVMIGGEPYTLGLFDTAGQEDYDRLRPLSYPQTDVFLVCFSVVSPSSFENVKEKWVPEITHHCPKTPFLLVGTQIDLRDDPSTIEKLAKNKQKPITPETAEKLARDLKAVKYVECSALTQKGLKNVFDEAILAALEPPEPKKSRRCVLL
Rab2A wt mod – changes GTP binding to wildtype dog Rab2A, up or down; 190,000 tested, 0.19% active; AID 760; P61105; GST-Rab2 wt beads, Bodipy-GTP binding, flow cytometry; GTP binding activity, % at 10 µM;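 active means GTP binding activity at least 20 points away from 100%, either lowered or raised; inconclusive means signal likely due to the compound's own green fluorescence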;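 further: 0% = beads with excess unlabeled GTP and 100% = no-compound control corrected for plate trend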
HRas wt GTP bind – modulators of GTP binding to human HRas wildtype; P01112; GST-Ras wt beads, Bodipy-FL-GTP binding, flow cytometry; actives lie on both sides; GTP binding activity, % at 10 µM; 190,000 tested, 0.14% active;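 active means GTP binding activity at least 20% away from the 100% baseline, either lowered as inhibitor or raised as activator; inconclusive means flagged as likely green fluorescent, judged across all proteins in the well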;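 further: 0% = unlabeled GTP competition control and 100% = no-compound control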
Target sequence (P01112 whole entry, looked up): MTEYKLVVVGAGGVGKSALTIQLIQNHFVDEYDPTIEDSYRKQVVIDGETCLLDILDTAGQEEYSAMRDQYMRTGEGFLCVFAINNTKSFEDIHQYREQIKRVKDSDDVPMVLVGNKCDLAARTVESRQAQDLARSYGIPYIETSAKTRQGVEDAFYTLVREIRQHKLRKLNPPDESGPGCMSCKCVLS
Rac1 wt GTP bind – modulators of human Rac1 wildtype GTP binding. P63000. GST-Rac1 beads, fluorescent GTP binding, flow cytometry; actives lie on both sides; 0 = cold GTP competed, 100 = untreated. GTP binding activity (% of control), % at 10 µM. 190,000 tested, 0.27% active;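 active means GTP binding activity at least 20 points away from the 100% control level, either lower or higher; inconclusive means compound flagged as likely green fluorescent, judged across all proteins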
* = called active by the depositor; ? = inconclusive; · = not tested or not shown; [ ] = another dose, or the depositor's remark.

SMILES | Rab7 wt GTP bind | Rac1 mut GTP | Cdc42 wt GTP | Rab2A wt mod | HRas wt GTP bind | Rac1 wt GTP bind
Cc1cc(NS(=O)(=O)c2ccc(NC(=O)c3cc4c(=O)n5ccccc5nc4s3)cc2)nc(C)n1 | 104 | 85 | 76* | 80 | 82 | 83
Nc1c(C(=O)C2CC2)sc2nc(-c3cccs3)cc(C(F)(F)F)c12 | 116 | 103 | 109 | 117 | 110 | 120*[activator]
O=C(O)COc1ccccc1/C=N/NC(=O)c1cccc(S(=O)(=O)Nc2cccc(Cl)c2)c1 | 94 | 82 | 82 | 82 | 87 | 75*
Cc1cc(C)cc(C(=O)N(NC(=O)Nc2ccc(Cl)cc2)C(C)(C)C)c1 | 74* | 99 | 101 | 97 | 95 | 99
Cc1cccc(C)c1NC(=O)CNCC(=O)N(C)C | 106 | 99 | 96 | 102 | 100 | 103
O=C(Nc1ccc(S(=O)(=O)N2CCCc3ccccc32)cc1)C1CCCO1 (configuration not stated) | 103 | 102 | 117 | 111 | 110 | 120*[activator]
O=S1(=O)N=C(N(CCO)/N=C/C=C/c2ccccc2)c2ccccc21 | 84 | 80 | 79* | 72* | 70* | 61*
CC(C)N1CSC(=S)N(Cc2ccccc2)C1 | 97 | 96 | 97 | 97 | 98 | 99
Cc1c(Cl)cn2c(=O)cc(CN(C)Cc3nc4ccccc4c(=O)[nH]3)nc2c1Cl | 98 | 103 | 96 | 95 | 99 | 106
Cc1ccc(-n2c(SCc3cc(=O)n4ccsc4n3)nnc2-c2cccnc2)c(C)c1 | 108 | 120*[activator] | 146*[activator] | 118 | 109 | 163*[activator]
COc1cccc(/C=N/n2c(N)c(S(=O)(=O)c3cccs3)c3nc4ccccc4nc32)c1OC | 91 | 89 | 81 | 85 | 84 | 88
NC1=NC(=O)/C(=C\c2ccsc2)S1 | 103 | 95 | 95 | 98 | 96 | 101
Cc1ccc2c(c1)c1nnc(SCC(=O)Nc3ccccc3C(F)(F)F)nc1n2CC(=O)O | 94 | 91 | 90 | 89 | 91 | 86
C/C(CCc1ccc2c(c1)OCO2)=N\NC(=O)c1ccccc1Br | 99 | 94 | 96 | 98 | 98 | 99
Cc1ccc(C)c(OCCn2cc(/C=C(\C#N)C(=O)NCc3ccco3)c3ccccc32)c1 | 99 | 99 | 99 | 101 | 101 | 101
C/C(=N\NC(=O)c1ccc(Cl)c(S(=O)(=O)Nc2ccccc2Cl)c1)c1ccncc1 | 91 | 87 | 86 | 86 | 87 | 73*
O=C(Cn1cnc2cc([N+](=O)[O-])ccc2c1=O)NCc1ccc(Cl)cc1 | 91 | 86 | 77* | 80 | 84 | 74*
COc1cc(/C=N/NC(=O)Nc2cccc3nsnc23)cc(OC)c1OC | 80 | 75* | 56* | 59* | 58* | 76*
COc1cc(OC)cc(C(=O)N2CCC(n3c(C)nc4cc(F)ccc43)CC2)c1 | 95 | 95 | 99 | 96 | 96 | 96
COc1ccc(/C=C/C(=O)N2CCN(c3ccccn3)CC2)c2ccccc12 | 95 | 92 | 94 | 95 | 96 | 96
O=C(NCc1cccnc1)c1cccn2c(=O)c3sccc3nc12 | 91 | 86 | 87 | 82 | 87 | 76*
O=C(Nc1nccs1)c1cncc(Br)c1 | 104 | 100 | 100 | 97 | 99 | 102
O=C(Nc1cccs1)OCCN1CCN(Cc2ccccc2)CCC1=O | 95 | 97 | 101 | 100 | 98 | 104
Cc1c(C(=O)N2CCc3ccccc3C2)oc2ccc(S(=O)(=O)N3CCCCCC3)cc12 | 108 | 108 | 105 | 112 | 111 | 131*[activator]
CCOc1cc(/C=N/NC(=O)C(C)Sc2ccccc2)ccc1O (configuration not stated) | 92 | 90 | 86 | 88 | 89 | 78*
SMILES | Rab7 wt GTP bind | Rac1 mut GTP | Cdc42 wt GTP | Rab2A wt mod | HRas wt GTP bind | Rac1 wt GTP bind
Clc1ccc(-c2ccc(/C=N/Nc3nncc(-c4ccccc4)n3)o2)cc1 | 92 | 94 | 98 | 96 | 96 | 94
COc1cc(/C=C/c2ccc3cccc([N+](=O)[O-])c3n2)ccc1OCC(=O)O | 95 | 85 | 70* | 69* | 72* | 80
Cc1ccc(-n2c(=O)cc(N3CCc4ccccc4C3)[nH]c2=O)cc1 | 104 | 106 | 110 | 107 | 107 | 126*[activator]
CCOC(=O)c1c(NC(=O)/C=C/c2ccc3c(c2)OCO3)sc(C)c1C | 100 | 101 | 103 | 103 | 104 | 102
COc1ccc(-c2cc(C#N)nc(N3CCN(C)CC3)n2)cc1 | 98 | 101 | 102 | 103 | 101 | 107
Cc1cc(NC(=O)c2cccc(C(=O)Nc3cc(C)on3)n2)no1 | 93 | 91 | 79* | 80 | 80 | 88
Cc1ccc(/C=C2\SC(=S)N(C(Cc3ccccc3)C(=O)O)C2=O)cc1 (configuration not stated) | 92 | 80 | 82 | 79* | 85 | 83
Cc1ccccc1OCCn1cc(C(=S)N2CCN(C)CC2)c2ccccc21 | 105 | 100 | 102 | 104 | 104 | 107
CCn1cc(C(=O)O)c(=O)c2cc(F)c(N/N=C/c3ccccc3[N+](=O)[O-])cc21 | 77* | 78* | 82 | 58* | 63* | 64*
Cn1c(O)c(N=NC(=O)c2ccccc2O)c2ccccc21 | 98 | 93 | 93 | 92 | 94 | 96
CCOC(=O)c1nc(Nc2ccc(C(C)=O)cc2)c2ccccc2n1 | 96 | 88 | 83 | 86 | 84 | 78*
O=C(Nc1nc(-c2ccc(S(=O)(=O)N3CCCC3)cc2)cs1)c1cccs1 | 90 | 84 | 71* | 70* | 71* | 87
S=C(NCc1ccco1)N1CCN(C/C=C/c2ccccc2)CC1 | 106 | 97 | 94 | 104 | 101 | 96
COc1ccc(CNc2nc3c(c(=O)n(Cc4ccc(Cl)cc4)c(=O)n3C)n2C)cc1 | 85 | 80 | 79* | 78* | 82 | 83
COc1ccc2nc(/C(C#N)=C\c3ccc(C(=O)O)cc3)[nH]c2c1 | 96 | 85 | 78* | 86 | 86 | 77*
CC(C)NC(=O)NC(=O)CN1C(=O)NC(Cc2c[nH]c3ccccc23)C1=O (configuration not stated) | 101 | 94 | 93 | 98 | 95 | 95
O=C(CCc1nnc(-c2ccc3c(c2)OCO3)o1)N1CCC(c2ccc(F)cc2)C1 (configuration not stated) | 96 | 79* | 81 | 82 | 87 | 88
O=C(c1cc([N+](=O)[O-])ccc1N1CCOCC1)N1CCCC1 | 99 | 98 | 101 | 97 | 99 | 102
N#Cc1c(Nc2ccccc2)c(/C=N/N=C/c2ccccc2)c[nH]c1=O | 81 | 88 | 81 | 81 | 76* | 75*
Cn1c(=O)n(Cc2ccc(Cl)cc2)c2ccccc21 | 102 | 99 | 101 | 100 | 99 | 102
